Experiment [1] in a line: qHTS assay to identify small molecule HDAC inhibitors (AID 1259364).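 Also: wild-type HCT-116 cells with endogenous class I/II HDAC activity; top concentration of the series differs between compounds; nearly all actives have a fitted effect of over 45% in size.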 In outline:
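Screening used wild-type human colon HCT-116 cells incubated overnight, dosed with compounds for 2 hours, and assayed with a homogeneous luminogenic HDAC I/II reagent for 30 minutes at room temperature.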

Experiment [2] is described as follows: qHTS assay to identify small molecule HDAC inhibitors - cell viability counter screen (AID 1259365). Also: series mostly up to about 92 µM; nearly all actives have a fitted effect of over 50% in size. An outline of the steps:
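Counter screen in wild-type HCT-116 cells: compounds dissolved in DMSO are pin-transferred onto overnight-plated cells and left 2hr at 37C. ATP-based CellTiter-Glo luminescence then measures viable cells.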
(Quantitative high-throughput screening tests each substance at several concentrations.)

The nature of experiment [3]: qHTS assay to identify small molecule agonists of the sonic hedgehog signaling (Shh) pathway - cell viability counter screen (AID 1259366). Also: nearly all actives have a fitted effect of over 50% in size. Also: potency is read from the fitted curve at half-maximal effect. In outline:
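Cells are plated at 2,000 per well and left 4hr at 37C, 5% CO2 before compound addition. After 23hr of treatment, CellTiter-Fluor reagent is added for 1hr at 37C and fluorescence is measured.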

The nature of experiment [4]: qHTS assay to identify small molecule antagonists of the sonic hedgehog signaling (Shh) pathway - cell viability counter screen (AID 1259367). Also: nearly all actives have a fitted effect of over 55% in size. In outline: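 Fluorescence read-out (CellTiter-Fluor, 1 hr at 37C) taken after 23 hr compound treatment of 3T3 Gli1-Luc cells stimulated with conditioned medium. Cells were seeded at 2,000 per well and pre-incubated 4 hr.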
A short description of experiment [5]: qHTS assay to identify small molecule agonists of the sonic hedgehog signaling (Shh) pathway (AID 1259368; calls by dose curve;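 also: NIH/3T3-derived 3T3Gli1-Luc cells carrying a stable Gli1-driven firefly luciferase reporter; series mostly up to about 92 µM; nearly all actives have a fitted effect of over 15% in size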). In outline: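 Hedgehog pathway agonism scored by increased firefly luciferase luminescence in 3T3Gli1-Luc cells treated 24 hr at 37 C; detection used a 30 min room-temperature reagent incubation.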
The nature of experiment [6]: qHTS assay to identify small molecule antagonists of the sonic hedgehog signaling (Shh) pathway (AID 1259369; calls by dose curve; also: nearly all actives have a fitted effect of over 45% in size; also: potency is read from the fitted curve at half-maximal effect). An outline of the steps: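 NIH/3T3 stable Gli1-Luc clone, 2,000 cells/well, 4hr settle; cpd + conditioned medium 24hr; Luc reagent 30min RT; luminescence.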
For experiment [7], the target named is Estrogen receptor beta (Homo sapiens) (UniProt Q92731). The experiment is described as follows: qHTS assay to identify small molecule agonists of the estrogen receptor beta (ER-beta) signaling pathway (AID 1259377; active = well fitted activation curve with a large enough effect in the signal ratio in the repeat runs, not every such curve was filed as active; the % refers to the signal ratio). In outline:
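Agonist mode cell assay in GripTite HEK293T cells expressing an ER-beta fusion that drives beta-lactamase from an Upstream Activator Sequence; 16 hr compound exposure at 37C, then 2 h LiveBLAzer B/G FRET substrate at room temperature, fluorescence read-out.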

Experiment [8] has the same target. The experiment is described as follows: qHTS assay to identify small molecule antagonists of the estrogen receptor beta (ER-beta) signaling pathway (AID 1259378; active = well fitted inhibition curve with a large enough effect in the signal ratio in the repeat runs, not every such curve was filed as active; the % refers to the signal ratio). An outline of the steps: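 ER-beta-UAS-bla HEK293T cells in 2% charcoal-stripped FBS medium treated with compound plus 1nM final 17-beta-estradiol for 16 hr at 37C. Beta-lactamase reporter read by FRET substrate fluorescence after 2 hours at room temperature.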

Experiment [9] can be described thus: qHTS assay to identify small molecule agonists of the androgen receptor (AR) signaling pathway in the presence of an antagonist - cell viability counter screen (AID 1259379).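 Also: MDA-kb2 human breast cancer cells carrying an MMTV luciferase reporter; series mostly up to about 92 µM; nearly all actives have a fitted effect of over 25% in size.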 In outline:
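MDA-kb2 viability measured by CellTiter-Fluor fluorescence in the same wells as the luciferase signal; nilutamide 3.0uM final; 15-point compound titration; 16 hr at 37C.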

A short description of experiment [10]: qHTS assay to identify small molecule agonists of the estrogen receptor beta (ER-beta) signaling pathway - cell viability counter screen (AID 1259380). Also: nearly all actives have a fitted effect of over 30% in size. An outline of the steps:
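Measured: luminescence from CellTiter-Glo after 30 min at room temperature, added to wells already read for the LiveBLAzer FRET reporter (2 hr substrate); ER-beta-UAS-bla HEK293T cells had 16 hr compound treatment at 37C, 5% CO2.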

Values joined by “and” are separate entries in the source; they are usually repeats but may differ in a detail not shown here. Identical values can stand only once. Records with an inconclusive call do not appear. Some compounds were tested as several samples or in several runs, with calls that do not always agree. Active and inactive are the calls of the source. Unless noted, calls follow the shape of the dose curve; as a rule, active = well fitted curve in the direction sought with a large enough effect in the repeat runs; inconclusive = weak or mixed curves; inactive = no such curve, though single readings can be large; an effect the other way counts as inactive or inconclusive.

Sequence of Estrogen receptor beta (Homo sapiens) (Q92731 whole entry, looked up, the tested form may be a part): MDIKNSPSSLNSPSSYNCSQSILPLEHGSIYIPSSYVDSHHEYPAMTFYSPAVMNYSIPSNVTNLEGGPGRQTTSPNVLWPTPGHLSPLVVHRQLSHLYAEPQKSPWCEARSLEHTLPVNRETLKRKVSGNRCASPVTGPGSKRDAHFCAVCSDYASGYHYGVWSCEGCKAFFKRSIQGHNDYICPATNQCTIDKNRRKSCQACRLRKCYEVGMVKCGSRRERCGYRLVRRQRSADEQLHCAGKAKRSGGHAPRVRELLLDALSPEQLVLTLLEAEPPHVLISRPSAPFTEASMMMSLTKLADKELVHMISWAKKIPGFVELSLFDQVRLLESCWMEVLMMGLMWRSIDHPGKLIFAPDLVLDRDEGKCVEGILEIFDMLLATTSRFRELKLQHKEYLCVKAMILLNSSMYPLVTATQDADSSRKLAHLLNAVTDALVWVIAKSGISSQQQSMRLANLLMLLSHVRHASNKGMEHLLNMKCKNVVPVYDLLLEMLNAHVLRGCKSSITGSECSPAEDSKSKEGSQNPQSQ

As for `CC(c1cc2ccccc2s1)N(O)C(N)=O` (stereo not given), the Potency entry in [1], in experiment [3], in experiment [4], in [6], in [7] and in [8] was “inactive” throughout. The Potency entry in experiment [9] and in [10] was “inactive” each time. Moreover, the result in experiment [2] and in [5] was inactive.
With `O=C(O)c1ccccc1C(c1ccc(O)cc1)c1ccc(O)cc1`, the Potency entry in experiment [1], in experiment [3], in [4], in experiment [6], in experiment [7] and in experiment [8] was “inactive” each time. Moreover, the Potency result in [9] and in experiment [10] was “inactive” in each case. Moreover, the call in experiment [2] and in experiment [5] was inactive.
On to `CCCCCC/C(C=O)=C\c1ccccc1`, for which the Potency result in experiment [1], in experiment [3], in [4], in experiment [6], in [7] and in [8] was “inactive” each time. Also, the Potency result in [9] and in experiment [10] was “inactive” throughout. The compound was called inactive in experiment [2] and in experiment [5].
As for `CC1=CCC2CC1C2(C)C` (stereo not given), the Potency entry in [1], in [3], in [4], in experiment [6], in [7] and in [8] was “inactive” each time. The Potency result in [9] and in experiment [10] was “inactive” each time. The outcome in experiment [2] and in experiment [5] was inactive.
In the case of `Nc1ccccc1[N+](=O)[O-]`, the Potency entry in experiment [1], in experiment [3], in [4], in experiment [6], in experiment [8] and in experiment [9] was “inactive” in each case. The Potency entry in experiment [10] was “inactive”. The outcome in experiment [2] and in experiment [5] was inactive.
`CCCCCC1=CCCC1=O`: the Potency entry in experiment [1], in [3], in experiment [4], in experiment [6], in [7] and in experiment [8] was “inactive” each time. Further, the Potency entry in [9] and in [10] was “inactive” throughout. Also, the compound was classed as inactive in experiment [2] and in experiment [5].
As to `N[C@@H](Cc1cc(I)c(Oc2cc(I)c(O)c(I)c2)c(I)c1)C(=O)O`, the Potency result in experiment [1], in experiment [3], in [4], in [6], in experiment [7] and in experiment [8] was “inactive” in each case. The Potency entry in experiment [9] and in experiment [10] was “inactive” each time. Further, the outcome in [2] and in experiment [5] was inactive.
For `O=c1[nH]nnc2ccccc12`, the Potency entry in experiment [1], in [3], in experiment [4], in experiment [6], in [8] and in experiment [9] was “inactive” in each case. Besides, in experiment [10], the Potency entry is “inactive”. Further, the result in experiment [2] and in [5] was inactive.
For `CCCCCCCCCCCCCCCO`, the Potency result in [1], in experiment [4], in [7], in [9] and in [10] was “inactive” throughout. The result in experiment [2] and in [5] was inactive. Moreover, the Potency in [3] is 30.9 µM (active) and inactive; in experiment [6] it was 27.5 µM (active) and inactive.
With `OCCOCCOCCO`, the Potency result in [1], in [3], in [4], in experiment [6], in experiment [7] and in experiment [8] was “inactive” throughout. Further, the Potency result in experiment [9] and in [10] was “inactive” each time. Further, the compound was called inactive in [2] and in experiment [5].
`OC[C@H]1O[C@@](CO)(O[C@H]2O[C@H](CO)[C@@H](O)[C@H](O)[C@H]2O)[C@@H](O)[C@@H]1O`: the Potency result in experiment [1], in experiment [3], in experiment [4], in experiment [6], in [8] and in experiment [9] was “inactive” throughout. Moreover, in experiment [10], the Potency entry was “inactive”. For the same compound, the compound was called inactive in [2] and in experiment [5].
For the compound `CC(C)CC(=O)CC(C)C`, the Potency entry in experiment [1], in experiment [3], in [4], in experiment [6], in experiment [7] and in experiment [8] was “inactive” in each case. For the same compound, the Potency result in experiment [9] and in [10] was “inactive” each time. Further, the compound was classed as inactive in [2] and in [5].
Regarding `ON=C1CCCCC1`, the Potency entry in experiment [1], in experiment [3], in experiment [4], in experiment [7], in experiment [8] and in experiment [9] was “inactive” each time. Also, the Potency result in experiment [10] was “inactive”. Moreover, the outcome in [2] and in experiment [5] was inactive. The Potency entry in experiment [6] is “inactive and 27.3 µM (active)”.
Take `CC(=O)Nc1cccc(O)c1`: the Potency result in [1], in [3], in experiment [4], in experiment [6], in experiment [7] and in experiment [8] was “inactive” in each case. Also, the Potency result in [9] and in experiment [10] was “inactive” in each case. Further, the outcome in [2] and in experiment [5] was inactive.
On to `CC(=O)OCC(=O)[C@@]12N=C(C)O[C@@H]1C[C@H]1[C@@H]3CCC4=CC(=O)C=C[C@]4(C)[C@H]3[C@@H](O)C[C@@]12C`, for which the Potency result in experiment [1], in experiment [3], in experiment [4], in experiment [6], in [8] and in experiment [9] was “inactive” in each case. For the same compound, the Potency entry in experiment [10] was “inactive”. In addition, the outcome in experiment [2] and in experiment [5] was inactive.
`COc1ccc(NC(C)=O)cc1N`: the Potency result in experiment [1], in experiment [3], in experiment [4], in experiment [6], in experiment [7] and in experiment [8] was “inactive” throughout. Moreover, the Potency result in experiment [9] and in experiment [10] was “inactive” each time. The compound was classed as inactive in [2] and in experiment [5].
Turning to `O=C=NCCCCCCN=C=O`, the Potency entry in experiment [1], in [3], in experiment [4], in experiment [6], in experiment [7] and in experiment [8] was “inactive” each time. In addition, the Potency entry in [9] and in experiment [10] was “inactive” throughout. The compound was called inactive in [2] and in experiment [5].

The record behind these values is PubChem BioAssay (Tox21).
